Assay outcomes: PubChem BioAssay, several laboratories
A selection: hits, their analogues and other compounds. The true share with any hit is near 3.7%.
Anthrax LF inh2 = inhibitors of Bacillus anthracis lethal factor protease; P15917; AID 588501; hit rate 0.12% among 360,000; inhibition, % at 10 µM; multiplex microsphere protease cleavage assay, LF
Target sequence (P15917 whole entry, looked up): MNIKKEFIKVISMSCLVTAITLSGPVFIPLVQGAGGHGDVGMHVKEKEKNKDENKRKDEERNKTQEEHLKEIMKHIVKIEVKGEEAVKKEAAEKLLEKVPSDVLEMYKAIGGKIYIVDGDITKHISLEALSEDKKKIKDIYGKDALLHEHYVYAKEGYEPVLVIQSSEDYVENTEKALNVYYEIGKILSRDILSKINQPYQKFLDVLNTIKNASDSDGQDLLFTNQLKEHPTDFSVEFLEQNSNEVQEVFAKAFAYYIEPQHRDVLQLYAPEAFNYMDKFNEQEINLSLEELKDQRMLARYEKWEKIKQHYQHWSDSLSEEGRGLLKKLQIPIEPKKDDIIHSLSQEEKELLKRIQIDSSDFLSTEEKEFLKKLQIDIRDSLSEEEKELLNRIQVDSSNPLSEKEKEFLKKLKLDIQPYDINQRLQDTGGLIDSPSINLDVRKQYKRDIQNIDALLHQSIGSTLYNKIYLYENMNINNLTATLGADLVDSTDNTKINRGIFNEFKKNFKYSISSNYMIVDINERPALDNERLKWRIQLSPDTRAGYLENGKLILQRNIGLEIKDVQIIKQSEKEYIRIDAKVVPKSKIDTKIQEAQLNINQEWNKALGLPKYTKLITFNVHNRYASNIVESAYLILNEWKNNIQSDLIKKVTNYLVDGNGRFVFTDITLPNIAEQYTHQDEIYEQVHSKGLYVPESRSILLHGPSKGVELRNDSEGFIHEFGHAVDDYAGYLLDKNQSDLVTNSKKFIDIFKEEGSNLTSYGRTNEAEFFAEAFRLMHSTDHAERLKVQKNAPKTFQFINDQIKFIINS
BoNT-A LC inh2 = BoNT A light chain protease inhibition | inhibition, % at 10 µM | multiplex microsphere protease substrate cleavage, flow cytometry | AID 588499 | hit rate 0.17% among 360,000
Bead autofluor = flagged as autofluorescent in microsphere protease counterscreen | compound autofluorescence counterscreen, microsphere flow cytometry; hits give high values | hit rate 3.1% among 360,000 | AID 624483 | fluorescence intensity (test concentration not listed); in the data active = fluorescence intensity above about 16000; inconclusive = no clear call, values can overlap the other calls
Vc quorum ag = inducers of Vibrio cholerae quorum light production without autoinducers | V. cholerae BH1578 lux reporter, luminescence, 6 h | activation, % at 18.7 µM | hit rate 0.16% among 350,000; in the data active = activation mostly above about 9.7%, no sharp cut-off; inconclusive = no clear call, values can overlap the other calls; inactive = mostly below about 3.7%
BJeLR lethal = kills HRASV12-expressing BJeLR cells. hit rate 0.17% among 300,000. BJeLR (HRASV12) viability, CellTiter-Glo ATP luminescence, 48 h. inhibition, % (concentration not given with the values); in the data active = inhibition above about 50%; inconclusive = no clear call, values can overlap the other calls
BoNT-F LC inh = BoNT F light chain protease inhibition | Multiplex microsphere protease cleavage assay, flow cytometry | hit rate 0.22% among 360,000 | inhibition, % at 10 µM | AID 588497; in the data active = inhibition above about 35%, passing the limit was not always enough; inconclusive = no clear call, values can overlap the other calls
Of the large screens only hits and unclear results are named; the others gave an inactive call. Cut-off read from the data, not from the text of the source, unless noted: active = inhibition above about 30%; inconclusive = no clear call, values can overlap the other calls; inactive = below that.

O=c1c(-c2nc3ccccc3s2)cccn1Cc1ccccc1	BoNT-A LC inh2 inconclusive, Bead autofluor 22734
CS(=O)(=O)Nc1ccc(S(=O)(=O)NCCc2ccccc2)cc1	Bead autofluor 24049
COc1cccc(CN(C)C[C@@H]2OCc3cnnn3CCCC(=O)N([C@@H](C)CO)C[C@H]2C)c1	none (no result: BJeLR lethal)
CCCCNC(=O)N(O)C1N(/N=C/c2ccccc2OC)C(=S)SC1(C)C (stereo not given)	BoNT-F LC inh 61.7
Cc1ccc(-c2nnn(CC(=O)N(Cc3cccs3)C(C(=O)NC(C)(C)C)c3ccco3)n2)o1 (stereo not given)	none
COc1ccc(OC)c2c(N3CC(C)OC(C)C3)cc(C(F)(F)F)nc12 (stereo not given)	none
COc1ccc(CCC(=O)Nc2nccs2)cc1OC	none
Cc1cc(Nc2cnc3ccccc3n2)n(-c2ccccc2)n1	Bead autofluor 17464
Cc1ccc(S(=O)(=O)Nc2ccc(Nc3nccn4c(-c5ccc6ccccc6c5)cnc34)cc2)cc1	none (no result: BJeLR lethal)
CS(=O)(=O)Nc1cccc(NC(=O)C2Cc3c(-c4ccccc4)ccnc3O2)c1 (stereo not given)	none (no result: BJeLR lethal)
CN1NC(c2ccccc2)NN(C)C1=O	none (no result: Vc quorum ag, BJeLR lethal)
CC(=O)c1ccc(NC(=O)c2ccc(NC(=O)c3ccco3)cc2)cc1	none
CC(C)(C)C1(c2ccccc2)NC(=O)N(CC(=O)N2CCOCC2)C1=O (stereo not given)	BoNT-A LC inh2 inconclusive, Bead autofluor 19617
CCCCNC(=O)c1c(N)[nH]c(C(=O)c2ccccc2)c1-c1ccccn1	none (no result: Vc quorum ag, BJeLR lethal)
CSc1ccccc1NC(=O)C1(C)CCN1C(=O)Cc1ccccc1Cl (stereo not given)	none (no result: BJeLR lethal)
Cc1cccc(NC(=S)N(C)C2(c3ccccc3Cl)CCCCC2=O)c1 (stereo not given)	Bead autofluor 22871
O=C(NCc1ccccc1Cl)C1CCN(S(=O)(=O)N2CCCCCC2)CC1	Bead autofluor 17397
O=C(NCC1CCCO1)c1ccc(CS(=O)(=O)c2ccc(Br)cc2)o1 (stereo not given)	none
COc1ccc(C(C)(O)c2nc(-c3ccc(OC)nc3)cs2)cc1 (stereo not given)	none (no result: BJeLR lethal)
Cc1nc2ccc(CN(C)c3ccc(C(=O)N[C@@H](CCC(=O)O)C(=O)O)s3)cc2c(=O)[nH]1	BJeLR lethal 72 (no result: Anthrax LF inh2, BoNT-A LC inh2, Bead autofluor, Vc quorum ag, BoNT-F LC inh)
CC1=C(C(=O)N2CCOCC2)CC(CC(=O)NC2CCCC2)C(=O)N1CCCN1CCCC1=O (stereo not given)	none (no result: BJeLR lethal)
O=C(CSc1nc(-c2ccccc2)c(-c2ccccc2)[nH]1)NCc1ccco1	Bead autofluor 23502
O=C(NCC1CCCO1)c1ccc(CS(=O)(=O)c2ccc(Cl)cc2)o1 (stereo not given)	Bead autofluor 22230
Nc1[nH]c(C(=O)c2ccccc2)c(-c2ccc(F)cc2)c1C(=O)NCc1ccccc1	none (no result: Vc quorum ag, BJeLR lethal)
CCOC(=O)CC(NC(=O)c1ccco1)c1ccc(C)cc1 (stereo not given)	none
COc1ccc(C(CNC(=O)c2ccc(C)c(S(=O)(=O)N3CCOCC3)c2)N2CCCC2)cc1 (stereo not given)	none (no result: BJeLR lethal)
C[C@H](N)c1nnc(SCC(=O)c2ccc(Cl)cc2)o1	Bead autofluor 16731
COC(=O)c1c(NC(=O)c2ccccc2)sc2c1CC(C)(C)OC2	BoNT-A LC inh2 inconclusive, Bead autofluor 16350
Cc1nc2c(oc3ccccc32)c(=O)o1	Bead autofluor 16908
CC(=O)C1CCC2C3CC(C)=C4CC(O)CCC4(C)C3CCC12C (stereo not given)	none (no result: BJeLR lethal)
COC(=O)c1ccc(NC(=O)CSCc2ccccc2C)cc1	Bead autofluor 22086
CNc1c([N+](=O)[O-])cnn1-c1ccccc1Cl	Bead autofluor 23635
CCOc1cc(NC(=O)c2ccco2)c(OCC)cc1NC(=O)Cc1ccc(OC)c(OC)c1	Bead autofluor 20919
COCCNC(=O)C[C@@H]1C[C@H]2c3cc(NC(=O)Nc4ccc(F)cc4)ccc3O[C@H]2[C@H](CO)O1	none (no result: BJeLR lethal)
CN(/N=C/c1ccncc1)c1cnn(-c2ccc(F)c(Cl)c2)c(=O)c1Cl	Bead autofluor 20433
Cc1sc2ncnc(N/N=C/c3ccc(O)cc3)c2c1C	none
CCOC(=O)C1C(=O)NC(c2ccccc2)=NC1c1ccc(Cl)cc1 (stereo not given)	Bead autofluor 22764
O=C(CNC(=O)c1cccc(Br)c1)NCCc1nc2ccccc2[nH]1	none
COC(=O)c1sc(NC(=O)c2cc3c(s2)CCCC3)nc1C	Bead autofluor 25221
O=C(c1cccs1)c1coc2ccc(O)c(CN(CCO)CCO)c12	Bead autofluor 21865
O=C1C=CN(C2OC(CO)C(O)C2O)C(=O)C1 (stereo not given)	none (no result: BJeLR lethal)
CC(=O)n1cc(N(C(=O)CCl)c2ccc(Cl)cc2)c2ccccc21	BJeLR lethal 108, BoNT-F LC inh inconclusive
O=C(O)Cn1nnnc1-c1ccc(F)cc1	Bead autofluor 21941
Cc1cccc(N2CCN(C(=S)Nc3ccc4nc(N5CCN(C)CC5)cc(C)c4c3)CC2)c1C	BJeLR lethal 70.6
O=C1CSc2ccc(C(=O)NCCC3=CCCCC3)cc2N1	BoNT-A LC inh2 inconclusive, Bead autofluor 23017
COc1cccc(CN(CC2CCCO2)S(=O)(=O)c2ccc(S(=O)(=O)N(C)C)cc2)c1 (stereo not given)	Bead autofluor 22709
Oc1ccc2c(c1)C1CCCC1(N1CCOCC1)O2 (stereo not given)	none
CN(Cc1ccccc1F)C(=O)c1cccc(NC(=O)CC2SC(N3CCCCC3)=NC2=O)c1 (stereo not given)	Anthrax LF inh2 inconclusive, BoNT-A LC inh2 inconclusive, BoNT-F LC inh inconclusive (no result: BJeLR lethal)
N#CC1=C(N)Oc2c(c(=O)oc3ccccc23)C1c1ccncc1 (stereo not given)	none (no result: BJeLR lethal)
CCOC(=O)C1CN(S(=O)(=O)c2ccccc2)C1	none (no result: Vc quorum ag)
Cc1ccccc1-c1csc(C(O)c2cccnc2)n1 (stereo not given)	none (no result: BJeLR lethal)
COn1c(=S)[nH]c2ccccc2c1=O	BoNT-A LC inh2 inconclusive, Bead autofluor 22258 (no result: BJeLR lethal)
Cc1ccc(C2C(C#N)=C(N)SC(N)=C2C#N)c(C)c1	BoNT-A LC inh2 40, BoNT-F LC inh 71
CC1CCCCN1CCNC(=O)C1CCN(S(=O)(=O)c2cccc3cccnc23)CC1 (stereo not given)	Bead autofluor 17441
Cn1c(=O)[nH]c(=O)c2c1nc(CN1CCN(c3cccc(Cl)c3)CC1)n2CCc1ccccc1	Bead autofluor 16970
CN(C)CCOCCSc1ccc(Cl)cc1	Bead autofluor 23961
CCc1nc2c(OCC(=O)c3ccc(Cl)cc3Cl)cccn2c1N(C=O)Cc1ccccc1	none (no result: BJeLR lethal)
CCOC(=O)[C@]12CCC=C1N(Cc1ccc(Cl)cc1Cl)C(=O)[C@H](CC(=O)NCc1ccc(OC)c(OC)c1)C2	none (no result: Vc quorum ag, BJeLR lethal)
CCOc1ccccc1NC(=O)c1cnccn1	none
Cc1ccc2c(c1)CCO[C@@]21O[C@H](CCO)C[C@H](O)[C@H]1O	none (no result: BJeLR lethal)
O=c1[nH]c(=O)n(-c2ccc(F)cc2)c2c1C(C(F)(F)F)(C(F)(F)F)N=C(c1ccc(F)cc1)N2	none
CC(C)(C)Nc1nc(N2CCCC2)nc(N2CCCC2)n1	Vc quorum ag 17
CC(=O)NCCCc1nc2ccccc2n1Cc1ccccc1C	BoNT-A LC inh2 inconclusive, Bead autofluor 24006
COC(=O)c1ccc(OCCn2cnc3ccccc3c2=O)cc1	Bead autofluor 19676
O=C(Nc1ccc(C(F)(F)F)cc1)c1cccnc1N1CCOCC1	BoNT-A LC inh2 inconclusive, Bead autofluor 21885
COc1ccccc1Cc1c(-c2ccco2)nc2cc(C)c(Br)c(C)n12	none (no result: Vc quorum ag, BJeLR lethal)
